Measured values reported in PubChem BioAssay AID624053 (National Center for Advancing Translational Sciences (NCATS), 2012).
Calls of active or inactive are those of the source.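 The calls were made as follows: active = neuropeptide S receptor blocker with IC50 at or below 10 µM; inconclusive = IC50 above 10 µM but below 20 µM; inactive = IC50 of 20 µM or more.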

Target: Neuropeptide S receptor (Homo sapiens) (UniProt Q6W5P4)
Assay: qHTS for Antagonists of the Neuropeptide S Receptor: SAR in ERK
Conditions: CHO-NPSR cells, NPS-induced pERK1/2 HTRF
Text: Neuropeptide S receptor (NPSR), previously known as GPR154, is a recently de-orphanized G protein coupled receptor. Its endogenous ligand is the 20 amino acids peptide Neuropeptide S (NPS). […] NPS and its receptor are found in various tissues. Specifically they are highly expressed in brain areas that have been implicated in modulation of arousal, stress and anxiety. Central administration of NPS in mice produces an unusual profile of activity by inducing wakefulness and arousal, while at the same time suppressing anxiety. Therefore, NPSR may represent a novel drug target for the treatment of sleep and anxiety disorders. To identify NPSR antagonists, we developed a cell-based assay with transfected NPS receptor. NPS can stimulate the production of cAMP as well as release intracellular calcium in Chinese hamster ovary cells stably expressing NPS receptor. This change in intracellular calcium can be detected using a calcium indicator dye on a calcium imaging plate reader system (FDSS). […] Reinscheid et al. have demonstarted that the binding of NPS to NPSR activates the phosphorylation of the MAPK extracellular regulated kinase (ERK). Thus NPSR antagonists of ERK activation should reduce ERK phosphorlyation is a dose dependent manner NIH Chemical Genomics Center [NCGC] NIH Molecular Libraries Probe Production centers Network [MLPCN] MLPCN Grant: DA026210 Assay Submitter (PI): Heilig, Markus Alexander
Intracellular pERK1/2 levels were measured using a time-resolved fluorescence resonance energy transfer (TR-FRET) assay by a HTRF Cellul'erk kit (Cisbio, MA). The CHO cells overexpressing NPSR were seeded at 200 microL/well with 25,000 cells in white, tissue culture treated clear bottom 96-well plates (Greiner Bio-One, NC). Following overnight incubation at 37 masculineC with 5% CO2, the growth medium was replaced with 100 microL /well Opti-MEM medium (ATCC, VA) and incubated at 37 degrees C with 5% CO2 for an additional 4 hours. The compounds prepared in 100% DMSO were added to assay plates at 1 microL/well. The assay plates were incubated for 10 min at 37 degrees C with 5% CO2 and NPS solution (2 nM NPS peptide prepared in the Opti-MEM medium with 0.2 % BSA and 0.005 % Tweeen-20) was then added at 100 microL/well. After a 20 min incubation at 37 degrees C with 5% CO2, the media was aspirated and the place plates were placed on ice for 5 min followed by the addition of 50 microL/well of 1 cell lyses solution. The plates were then incubated at room temperature while gently rocking (for mixing) for 15 min. […] After overnight incubation at room temperature in the dark, the plates were measured using the EnVision plate reader similarly as that of cAMP assay.

Sequence of Neuropeptide S receptor (Homo sapiens) (Q6W5P4 whole entry, looked up): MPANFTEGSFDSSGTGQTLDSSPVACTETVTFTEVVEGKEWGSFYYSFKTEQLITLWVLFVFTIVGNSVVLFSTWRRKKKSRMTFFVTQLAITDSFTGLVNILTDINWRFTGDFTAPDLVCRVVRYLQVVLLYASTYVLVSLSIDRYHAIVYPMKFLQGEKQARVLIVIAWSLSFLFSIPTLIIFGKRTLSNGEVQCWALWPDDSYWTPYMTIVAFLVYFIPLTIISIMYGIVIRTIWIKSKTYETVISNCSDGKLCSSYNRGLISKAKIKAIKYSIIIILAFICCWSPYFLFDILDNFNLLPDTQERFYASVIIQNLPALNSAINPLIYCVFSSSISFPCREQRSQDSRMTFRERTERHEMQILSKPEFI

IC50, active:
COc1ccc(C2c3c(ncn(CCN4CCOCC4)c3=N)Oc3ccc4ccccc4c32)cc1OC (centres undefined) 59.7 nM
CCC(C)(CCN1CCOCC1)N(Cc1cc2ccccc2n(C)c1=O)C(=O)C1CCCCC1 (centres undefined) 9 nM
Cc1c(P(=S)(c2ccccc2)c2ccccc2)[n+]2ccccc2n1C/C=C/c1ccccc1 9.3 nM
O=C1OC(c2ccccc2)(c2ccccc2)N2CCN(C(=O)NCc3ccc(F)cc3)CC12 (centres undefined) 15.8 nM
